High-throughput results from PubChem.
IMPase Li cell: cell-permeable IMPase inhibitors with lithium potentiation; CHO-M1 cells, IP1 TR-FRET (IP-One), carbachol + lithium; Potency, µM (doses to about 59.4 µM), hits mostly inhibitors; 210,000 compounds, 0.35% hits;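 also: IP1 builds up when IMPase is blocked and the TR-FRET signal falls; nearly all actives have a fitted effect of over 50% in size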
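CHO cells stably expressing M1 receptor (2000/well) were cultured 16–30 h, then exposed to compounds with a small lithium addition for 30 min at 37C. IP1 was measured by TR-FRET competition; AC50 from Hill fits.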
Epigenetic reg: regulators of epigenetic silencing causing reporter derepression in mouse cells | murine LDR cells, GFP reporter derepression, 30 h | Potency, µM (series often up to 53.9 µM), hits mostly activators | 280,000 compounds, 0.2% hits; also: nearly all actives have a fitted effect of over 60% in size
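Reporter derepression read as number of fluorescent GFP-positive objects, 20-120 um in size, counted by laser-scanning cytometer. Mouse LDR line with an epigenetically silenced CMV-GFP locus; compound incubation 30 h, 37 C.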
JMJD2E inh: blocks human JMJD2E demethylase activity. 230,000 compounds, 1.6% hits. AID 2147. Potency, µM (highest dose often 57.1 µM), hits mostly inhibitors. B2RXH2. JMJD2E catalytic domain, FDH-coupled NADH fluorescence (FDH is formaldehyde dehydrogenase); also: nearly all actives have a fitted effect of over 50% in size
Target sequence (B2RXH2 1-337 limits assumed): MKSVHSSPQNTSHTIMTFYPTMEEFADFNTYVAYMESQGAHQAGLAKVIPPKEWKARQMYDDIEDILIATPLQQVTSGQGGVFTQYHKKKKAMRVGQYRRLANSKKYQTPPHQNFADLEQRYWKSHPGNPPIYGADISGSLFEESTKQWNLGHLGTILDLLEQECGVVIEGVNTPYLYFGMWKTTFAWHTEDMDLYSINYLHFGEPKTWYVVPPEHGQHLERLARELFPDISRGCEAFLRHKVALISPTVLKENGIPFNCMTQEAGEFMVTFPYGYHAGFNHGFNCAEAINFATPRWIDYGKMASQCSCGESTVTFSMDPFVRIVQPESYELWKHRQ
Sfp PPTase inh: blocks B. subtilis Sfp PPTase activity | Q9F4F7 | Biochemical Sfp PPTase activity, qHTS | Potency, µM, hits mostly inhibitors | 310,000 compounds, 3.5% hits | AID 1490;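 also: the enzyme is Sfp with the accession as filed and its product quenches rhodamine fluorescence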
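Compounds were incubated with enzyme (final 15 nM) for 15 min at room temperature before substrate addition started the reaction. Fluorescence at 525 nm excitation, 598 nm emission was recorded immediately and after 30 minutes.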
GCN5L2 inh: inhibitors of human GCN5L2 histone acetyltransferase; GCN5L2 HAT assay, ThioGlo1 CoA-SH fluorescence; Potency, µM (doses to about 58.9 µM), most hits filed as inhibitors; 390,000 compounds, 0.21% hits; AID 504327
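Fluorescence readout, Ex340nm/Em540nm: ThioGlo1 (50uM final) reacts with free CoA thiol released as 20nM GCN5L2 acetylates H3(1-25) peptide (75uM) using acetyl-CoA (70uM). Compound and enzyme sat 15 min beforehand; 20 min room-temperature reaction.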
NPSR antag: neuropeptide S receptor (human) antagonism, cAMP; AID 1461; CHO-NPSR cells, cAMP TR-FRET, antagonist mode; Q6W5P4; 220,000 compounds, 1% hits; Potency, µM (series often up to 38.3 µM), most hits filed as inhibitors; also: nearly all actives have a fitted effect of over 50% in size
Target sequence (Q6W5P4 whole entry, looked up): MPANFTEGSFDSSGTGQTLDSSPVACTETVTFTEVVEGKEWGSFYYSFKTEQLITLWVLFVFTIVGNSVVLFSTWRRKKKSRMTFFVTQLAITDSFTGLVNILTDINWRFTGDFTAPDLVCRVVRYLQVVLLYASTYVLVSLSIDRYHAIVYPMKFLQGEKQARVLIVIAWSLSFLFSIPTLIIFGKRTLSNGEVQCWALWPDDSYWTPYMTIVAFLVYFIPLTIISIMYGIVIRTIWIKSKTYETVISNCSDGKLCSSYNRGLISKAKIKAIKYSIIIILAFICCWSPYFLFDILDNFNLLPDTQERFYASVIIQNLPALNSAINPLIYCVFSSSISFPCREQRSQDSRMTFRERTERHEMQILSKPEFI
Hits are given with their value; [ ] = remark or other dose. Sampled rows, rich in hits. Any-hit rate of the full collection: about 3.6%. Unless noted, calls follow the shape of the dose curve; as a rule, active = well fitted curve in the direction sought with a large enough effect; inconclusive = small, poorly fitted or top-dose-only effect, or another doubt; inactive = no such curve, though single readings can be large; an effect the other way counts as inactive or inconclusive.

What do the screens show for `Cc1ccc(NCN2C(=O)C3C4C=CC(C4)C3C2=O)cc1` (centres undefined)?
IMPase Li cell: inactive; Epigenetic reg: inactive; JMJD2E inh: inactive; Sfp PPTase inh: inactive; GCN5L2 inh: inactive; NPSR antag: inactive

How did O=C1C[C@@H](O)[C@@H](O)[C@@H]2[C@H]3C(=O)N(c4ccc(F)cc4F)C(=O)[C@@H]3CC[C@@H]12 do in these assays?
Epigenetic reg: inactive[10.1 µM]; Sfp PPTase inh: inactive

What do the screens show for `CCCC(=O)N1c2ccccc2C(=C2SC(C(=O)OC)=C(C(=O)OC)S2)C(=S)C1(C)C`?
IMPase Li cell: inactive; Epigenetic reg: inactive; JMJD2E inh: inactive; Sfp PPTase inh: inactive; GCN5L2 inh: inactive; NPSR antag: inactive

Results for Nc1nnc(CC(c2ccccc2)c2ccccc2)s1 ?
IMPase Li cell: inactive; Epigenetic reg: inactive; JMJD2E inh: inactive; Sfp PPTase inh: inactive; GCN5L2 inh: inactive; NPSR antag: inactive

Results for O=C(CSc1nnc(SCc2ccccc2)s1)N/N=C/C=C/c1ccco1 ?
IMPase Li cell: inactive; Epigenetic reg: inactive; JMJD2E inh: inconclusive; Sfp PPTase inh: 35µM; GCN5L2 inh: inconclusive; NPSR antag: inactive

How did C[C@H](C(=O)O)c1ccc2cc(O)ccc2c1 do in these assays?
Sfp PPTase inh: inactive; GCN5L2 inh: inactive

Results for O=C1CCC(=O)N(O)CCCCCNC(=O)CCC(=O)N(O)CCCCNC(=O)CCC(=O)N(O)CCCCCN1 ?
Epigenetic reg: inactive; JMJD2E inh: 4.47µM; Sfp PPTase inh: inconclusive; GCN5L2 inh: inactive; NPSR antag: inactive

How did COC(=O)[C@H](C)NC(=O)C/C=C\[C@@H](C)CO do in these assays?
Epigenetic reg: inactive[10.1 µM]; Sfp PPTase inh: inactive

How did O=c1c(-c2ccc(O[C@@H]3O[C@H](CO)[C@@H](O)[C@H](O)[C@H]3O)cc2)coc2cc(O)cc(O)c12 do in these assays?
IMPase Li cell: inactive; Epigenetic reg: inactive; JMJD2E inh: inconclusive; Sfp PPTase inh: inactive; GCN5L2 inh: inactive

What do the screens show for `Cc1cccc(NC(=S)Nc2cccc(C)n2)n1`?
Epigenetic reg: inactive; JMJD2E inh: inactive; Sfp PPTase inh: inactive; GCN5L2 inh: inactive; NPSR antag: inactive[7.67 µM]

How did COc1cc(S(=O)(=O)Nc2c(C)cc(C)cc2C)ccc1Cl do in these assays?
IMPase Li cell: inactive; Epigenetic reg: inactive; JMJD2E inh: inactive; Sfp PPTase inh: 56µM; GCN5L2 inh: inactive; NPSR antag: inactive

Results for CC(C)(C)c1nnc(NC(=O)c2cc(-c3ccccc3)nc3ccccc23)s1 ?
IMPase Li cell: inconclusive; Epigenetic reg: inactive; JMJD2E inh: inconclusive; Sfp PPTase inh: 20µM; GCN5L2 inh: inactive; NPSR antag: inactive

Results for CCN(CC)COC(=S)S ?
IMPase Li cell: inactive

How did COc1ccc(CCNC(=O)CCc2c(C)nc3cc(-c4ccccc4)nn3c2C)cc1OC do in these assays?
Epigenetic reg: inactive; GCN5L2 inh: inactive

How did CC(Sc1nc2c([nH]c3ccccc32)c(=O)n1-c1ccccc1)c1ccccc1 (centres undefined) do in these assays?
Epigenetic reg: inactive; GCN5L2 inh: inactive

How did COc1cc(N/N=C/c2ccccc2O)ncn1 do in these assays?
IMPase Li cell: inactive; Epigenetic reg: inactive; JMJD2E inh: 25.1µM; Sfp PPTase inh: inactive; GCN5L2 inh: inactive; NPSR antag: inactive

What do the screens show for `Cc1ccc(/C=C/C(=O)N2CCN(c3ccc(F)cc3)CC2)o1`?
IMPase Li cell: inactive; Epigenetic reg: inactive; JMJD2E inh: inactive; Sfp PPTase inh: inactive; GCN5L2 inh: inactive; NPSR antag: inactive

How did CCOCCCn1c(SCC(=O)Nc2ccc(OC)cc2)nc2ccccc2c1=O do in these assays?
Sfp PPTase inh: 50.1µM; GCN5L2 inh: inactive

Results for NS(=O)(=O)c1ccc(NC2=CC(c3ccc([N+](=O)[O-])cc3)N(c3ccc(S(N)(=O)=O)cc3)C2=O)cc1 (centres undefined) ?
Epigenetic reg: inactive; JMJD2E inh: inconclusive; Sfp PPTase inh: 11µM; GCN5L2 inh: inactive; NPSR antag: inactive

Results for CC(C)=CCC[C@](C)(O)C1CC[C@]2(C)[C@@H]1CC[C@@H]1[C@@]3(C)CCC(=O)C(C)(C)[C@@H]3CC[C@]12C (some centres undefined) ?
Sfp PPTase inh: inactive; GCN5L2 inh: inactive

Results for COc1ccc(Cl)cc1C(Nc1cccnc1)c1ccc2cccnc2c1O (centres undefined) ?
IMPase Li cell: inactive; Epigenetic reg: inactive; JMJD2E inh: 14µM; Sfp PPTase inh: inactive; GCN5L2 inh: inactive; NPSR antag: inactive

Results for O=C(CCSc1ccccc1)NCCSCc1ccco1 ?
Epigenetic reg: inactive; JMJD2E inh: inactive; Sfp PPTase inh: 50µM; GCN5L2 inh: inactive; NPSR antag: inactive

Results for Cc1ccc(C(=O)CSc2ccccn2)cc1 ?
IMPase Li cell: inactive; Epigenetic reg: inactive; JMJD2E inh: inconclusive; Sfp PPTase inh: 50.1µM; GCN5L2 inh: inactive; NPSR antag: inactive

What do the screens show for `O=C(O)CSc1ccnc2cc(Cl)ccc12`?
Epigenetic reg: inactive; JMJD2E inh: inconclusive; Sfp PPTase inh: 56µM; GCN5L2 inh: inactive; NPSR antag: inactive

Results for CCOc1ccc(NC(=O)N2CC=C(c3c[nH]c4ccccc34)CC2)cc1 ?
Epigenetic reg: inconclusive; GCN5L2 inh: inactive

What do the screens show for `COc1cc(/C=C2\CCCc3c2nc2ccccc2c3C(=O)O)cc(Br)c1O`?
Sfp PPTase inh: inactive; GCN5L2 inh: inactive

How did CC(C)N=C1NN=C(c2ccc(F)cc2)CS1 do in these assays?
IMPase Li cell: inactive; Epigenetic reg: inactive; JMJD2E inh: inactive; Sfp PPTase inh: 56µM; GCN5L2 inh: inactive; NPSR antag: inactive

How did COc1cc(/C=N/Nc2ccccn2)cc(OC)c1O do in these assays?
IMPase Li cell: inactive; Epigenetic reg: inactive; JMJD2E inh: inactive; Sfp PPTase inh: 35.5µM; GCN5L2 inh: inactive; NPSR antag: inactive
